Experimental findings from PubChem BioAssay (EPA / NIEHS) are described below.

The structures appear in SMILES notation. Activity calls are given as the source filed them. How the source made its calls: active means hit-call score of the fitted dose curve at least 0.9, where 1 is the maximum; inactive means score below 0.9. Peptide text beside a SMILES is read from it.

This experiment is described as follows: ATG_PPRE_CIS: Attagene CIS-FACTORIAL HepG2 Assay for human Peroxisome Proliferator-activated Response Element (PPRE) (AID 2282958). As to conditions: HepG2 PPRE cis-element reporter, Attagene transcription factor profiling; actives raise or lower the signal. The protocol: ATG_CIS is a cell-based, multiplexed-readout assay that uses HepG2, a human liver cell line, with measurements taken at 24 hours after chemical dosing in a 24-well plate.ATG_PPRE_CIS is one of 52 assay component(s) measured or calculated from the ATG_CIS assay. It is designed to make measurements of mRNA induction, a form of inducible reporter, as detected with fluorescence intensity signals by Reverse transcription polymerase chain reaction (RT-PCR) and Capillary electrophoresis technology.Data from the assay component ATG_PPRE_CIS was analyzed into 1 assay endpoint. This assay endpoint, ATG_PPRE_CIS, was analyzed with bidirectional fitting relative to DMSO as the negative control and baseline of activity. Using a type of inducible reporter, measures of mRNA for gain or loss-of-signal activity can be used to understand the reporter gene at the transcription factor-level as they relate to the gene PPARA and PPARD and PPARG. Furthermore, this assay endpoint can be referred to as a primary readout, because this assay has produced multiple assay endpoints where this one serves a reporter gene function. To generalize the intended target to other relatable targets, this assay endpoint is annotated to the nuclear receptor intended target family, where the subfamily is non-steroidal.
Human liver HepG2 cells are transiently transfected with multiple reporter transcription units (MRTUs) in 6-well plates using FuGene 6 reagent (Roche; 3 ml FuGene/1 mg DNA). The MRTU constructs are regulated by a cis-regulating element (promoter). […] A major difference between the CIS and TRANS system is that in CIS activities of endogenous TFs are measured, whereas the TRANS assay evaluates changes in activities of exogenous, chimeric NR-Gal4 proteins. […] At the end of 24 hour incubation, total RNA was isolated using TriZol reagent (Invitrogen). The isolated RNA is then reverse-transcribed using oligo(dT) primer and Mo-MLV reverse transcriptase (Invitrogen) with DNAse I (Ambion) treatment for 30 min. The one-tenth of the produced cDNA was amplified by PCR using Taq DNA polymerase (Invitrogen) and two reporter sequence-specific primers. The PCR products were fluorescently labeled by primer extension with 6-arboxyfluorescein (6-FAM) 5'-labeled reporter sequence-specific primer (2 min at 95 C, 20 s at 68 C and 10 min at 72 C) and these products were digested with 5U of HpaI (New England Biolabs) for 2h at 37 C. The fragments were purified using Qiaquick PCR columns (Qiagen), analyzed on an ABI 3130xL genetic analyzer (Applied Biosystems) with peak positions identified by using a set of X-rhodamine (ROX)-labeled MapMarker1000 molecular weight standards (BioVentures). The raw capillary electrophoresis data was processed using Attagraph software (Attagene).
Turning to `CCCCCCCC(=O)OCC(COC(=O)CCCCCCC)OC(=O)CCCCCCC`, the molecule was called inactive.
`CCOC(=O)c1ccc(C)cc1`: the molecule was called inactive.
Still for that read-out and setting: the result for `CCCCCCCCCCCCCCCCCCOS(=O)(=O)O` reads “inactive”; that for `CCC(C)c1ccccc1` (stereo not given), “inactive”; that for `CCCC/C=C/C=C\C=O`, “inactive”.
Turning to `C=C(C)C(=O)OCCOC(=O)C(=C)C`, the result was inactive.
Take `c1ccc(Nc2cccc3ccccc23)cc1`: the call was inactive.
On to `O=C(Oc1ccccc1)c1ccccc1C(=O)Oc1ccccc1`, for which the call was inactive.
For the molecule `O=C(Cl)c1ccc(C(=O)Cl)cc1`, the molecule was classed as inactive.
Still for that read-out and setting: the same measure for `CC(=O)OC1CCCCC1C(C)(C)C` (stereo not given): “inactive”; for `Cc1ccc2c(c1)CCCN2`: “inactive”; for `Nc1ccc(C(=O)O)cc1`: “inactive”.
With `CC(=O)OC/C=C(/C)CCC=C(C)C`, the molecule was classed as inactive.
With `C=CC(C)(O)CC/C=C(\C)CC` (stereo not given), the outcome was inactive.
With `COC(=O)C=Cc1ccccc1`, the outcome was inactive.
In the case of `CC(Cl)COP(=O)(OCC(C)Cl)OCC(C)Cl` (stereo not given), the molecule was called inactive.
Turning to `C=CC(C)(CCC=C(C)C)OC(=O)C=Cc1ccccc1` (stereo not given), the call was inactive.
Same read-out and setting: the result for `CCc1cccc(C)c1N(C(=O)CS(=O)(=O)O)C(C)COC` (stereo not given) reads “inactive”.
As for `CC1CC(=O)CC(C)(C)C1` (stereo not given), the molecule was classed as inactive.
As to `Cc1c(C(=O)c2c[nH]n(C)c2=O)ccc(S(C)(=O)=O)c1C1=NOCC1`, the call was inactive.
Take `N#Cc1ccc(C2CCCc3cncn32)cc1` (stereo not given): the molecule was classed as inactive.
On the same count and under the same terms, the same measure for `O=C1CCCCC1C1CCCCC1` (stereo not given): “inactive”; for `COC(=O)[C@H](Cc1ccccc1)NC(=O)[C@@H](N)CC(=O)O` (H-Asp-Phe-OMe): “inactive”.
On to `CCCCc1ccc(Cl)cc1`, for which the molecule was classed as inactive.
For `COCC(=O)O`, the call was inactive.
Consider `CC(C)c1ccc(O)c(C(C)C)c1`, for which the call was inactive.
As to `NNS(=O)(=O)c1ccc(Oc2ccc(S(=O)(=O)NN)cc2)cc1`, the molecule was called inactive.
The AC50 is the concentration giving half of the maximal activity seen. For the molecule `CCCCCCCCCCCC(=O)N(C)CC(=O)O`, the AC50 was 8.09 µM (active).
Consider `CCCCOCCOCCOC(C)=O`, for which the outcome was inactive.
Regarding `Cc1ccc([N+](=O)[O-])cc1N`, the outcome was inactive.
For `COC(=O)c1ccc(C(=O)OC)c(C(=O)OC)c1`, the outcome was inactive.
Turning to `Nc1ccc(Cl)c(N)c1`, the call was inactive.
Regarding `C=C[C@@]1(C)CC(=O)[C@]2(O)[C@@]3(C)[C@@H](O)CCC(C)(C)[C@@H]3[C@H](O)[C@H](OC(C)=O)[C@@]2(C)O1`, the outcome was inactive.
Take `Nc1nc(N)nc(-c2ccccc2)n1`: the call was inactive.
With `COc1ccc(C(=O)c2ccccc2)c(O)c1`, the AC50 is 121 µM (active).
With `O=C(O)C(F)(F)C(F)(F)C(F)(F)C(F)(F)C(=O)O`, the molecule was classed as inactive.
With `CC1=CP(=O)(c2ccccc2)CC1` (stereo not given), the call was inactive.
In the case of `CCCC(C)C(=O)OCC` (stereo not given), the molecule was classed as inactive.
The same measure, in the same setting: the same measure for `CCOC(=O)C1=NOC(c2ccccc2)(c2ccccc2)C1`: “inactive”; for `O=C1c2ccccc2C(=O)c2cc(S(=O)(=O)O)ccc21`: “inactive”.
